Test results: the supplement of paper PMC10338343
± gives the standard deviation.

Each sequence was assayed on MILI (PIWIL2) piRISC loaded with L1MC piRNA (26 nt) (assay: pre-steady-state target cleavage rate (min^-1); guide: L1MC piRNA 5'p-UAACUAAAUACUAUGCAAGCUGUAGG; MIWI and MILI are mouse PIWI proteins and EfPiwi is from a freshwater sponge; tags in brackets are library labels; higher = faster piRNA-guided slicing of the target). Conditions: auxiliary factor: none (no GTSF1).
Procedure, shortened: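 The method was Cleave-'n-Seq, in which uncleaved targets from a transcribed, DNA-blocked target RNA library were sequenced after exposure to active affinity-purified piRISC carrying one synthetic guide, with or without GTSF1 partner protein. Reactions contained 0.1 nM library, 1 nM piRISC and, where present, 500 nM GTSF1 in HEPES–potassium acetate buffer at 33 °C for 0–8 or 0–960 min. Reads were normalised to depth and to weakly complementary targets, three trials were pooled, and k3 was capped at 0.0001 min^-1. The pre-steady-state cleavage rate came from a burst-and-steady-state fit.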

Sequence | pre-steady-state target cleavage rate
UCCUGGAACAGCUUGCAUAGUAUUUUAGUUA | 0.0048 ± 0.0033
UCCUCCUACAGCUUGCAUAGUAUUUACUUA | 0.00429 ± 0.0025
UCCUGGAAGAGCUUGCAUUGUAUUUAGUUA | 0.00838 ± 0.0031
UCCUGCUACAGGUUGCAUAGUAUUAAGUUA | 0.00616 ± 0.0022
UCCUGGAUCAGGUUGCUUAGUAUUUAGUUA | 0.00878 ± 0.0023
UCCUCCUACAGCUUGCAUAGUAUUUAGUCA | 0.00856 ± 0.0028
UCCUGGAUGUGCUUGCAUAGUAUGUUAGUUA | 0.00452 ± 0.0032
UCCUGGUACACCUAGCAUAGUAUUUAGUUA | 0.00696 ± 0.0032
UCCUGGAACAGCUUGCAUAGUACUUAGUUA | 0.0101 ± 0.0024
UCCUGGUACAGGUAGCAUAGUAUUUAGUUA | 0.00976 ± 0.0036
UCCUCCUACAGGAUGCAUAGUAUUUAGUAA | 0.00422 ± 0.0022
UCCUGGAACAGCAUGCAUUGUAUUUAGUUA | 0.00901 ± 0.0024
UCCUGGUACUGCUUGCAUUGUAUUUAGUUA | 0.00624 ± 0.0037
UCCUGCACAGCUUGCAUAGUAUUUAGUUA | 0.00995 ± 0.0028
UCCUGCUUACAGCUUGCAUAGUAUUUAGUUA | 0.0088 ± 0.0032
UCCUGCUUGAGCUUGCAUAGUAUUUAGUAA | 0.00365 ± 0.0027
UCCUCCUUCAGCUUGCAUAGUAUAUAGUUA | 0.00364 ± 0.0025
UCCUGGAUCAGCUUGCAUAGUAUUCAGUUA | 0.00376 ± 0.0025
UCCUGGAUCAGCUUGCAUCGUAUUUAGUUA | 0.00789 ± 0.0027
UCCUCCUACAGGUUGCAUAGUAUAUAGUUA | 0.00587 ± 0.0019
UCCUGGUACAGCUUGCAUAGUAUUAUGUUA | 0.00435 ± 0.0031
UCCUGCUAGAGCUUGCAUAGUAUUAAGUUA | 0.00303 ± 0.0024
UCCUCCUUCAGCUUGGAUAGUAUUUAGUUA | 0.0086 ± 0.0023
UCCUGGUACAAGCUUGCAUAGUAUUUAGUUA | 0.0121 ± 0.0042
